{"source": "PubChem BioAssay (NCI)", "note": "The panel holds about 83,000 compounds, 20% with a hit somewhere; the sample as a whole holds those more often.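 Cells were grown in 96-well plates and exposed to the test compound at a single concentration for 48 hours; results are reported as percent growth, with values below 10 considered active.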 Unmarked numbers belong to inactive results. Activity calls are given as the source filed them."}
{"system": "UACC-62 melanoma", "assay": "NCI-60 one-dose screen, 48 h (100 = growth as untreated, 0 = no growth, -100 = all killed)", "details": "10 µM unless noted"}
{"compound": "CNCCCNc1nc2ccccc2c2c(=O)c3cc(OC)ccc3sc12", "growth": "99.3%"}
{"compound": "COc1ccc(-c2[nH]c3ccc(OC)cc3c2/C=C(\\C#N)S(=O)(=O)c2ccccc2)cc1", "growth": "22%"}
{"compound": "CC(=O)OC[C@H]1OC(Sc2sc(C(=O)c3ccc(Br)cc3)c(N)c2-c2nc3ccccc3s2)[C@H](OC(C)=O)[C@@H](OC(C)=O)[C@H]1OC(C)=O", "note": "(some centres not stated)", "growth": "60.4%"}
{"compound": "Cc1ccc(-c2nc3c(c(-c4ccccc4)nn3-c3ccccc3)c(-c3ccc(O)cc3)c2C#N)cc1", "growth": "63.7%"}
{"compound": "CCC12CCC[N+]3([O-])CCC4(C(=Nc5ccccc54)C(O)(C(=O)OC)C1)C23", "note": "(configuration not stated)", "growth": "103%"}
{"compound": "S=c1nc(-c2ccccc2)oc(=NC2CCCCC2)n1C1CCCCC1", "growth": "70.9%"}
{"compound": "C=CCc1cc(C)ccc1NC(C(=O)NCC(=O)OC)c1ccccc1", "note": "(configuration not stated)", "growth": "95.4%"}
{"compound": "COc1ccc(OC)c(/C=C/C(=O)N/N=C/c2ccccc2)c1", "growth": "61%"}
{"compound": "COc1ccc(/C=N/Nc2cc(=O)[nH]c3ccc(Cl)cc23)cc1", "growth": "77.3%"}
{"compound": "COc1cc(Nc2nc(NCCN)nc3cc[nH]c(=O)c23)cc(OC)c1", "growth": "57.2%"}
{"compound": "Cc1nc2ccccc2c(/C=C/c2ccc(Cl)cc2)c1C(=O)/C=C/c1ccc(C(F)(F)F)cc1", "growth": "-59.3% (active)"}
{"compound": "CCCCn1c(=O)c(-c2cc(-c3ccc(Cl)cc3)nc(-c3ccc(Cl)cc3)c2)cc2cc(Cl)ccc21", "growth": "88.5%"}
{"compound": "CCCCC[C@H](O)C/C=C1/C(=O)C=C[C@@H]1C/C=C\\CCCC(=O)O", "growth": "60.9%"}
{"compound": "COc1cccc2c(=O)c3c(sc12)c(NCCCN)nc1ccccc13", "growth": "88.3%"}
{"system": "LOX IMVI melanoma", "assay": "NCI-60 one-dose screen, 48 h (100 = growth as untreated, 0 = no growth, -100 = all killed)", "details": "10 µM unless noted"}
{"compound": "CN1CCN(c2ccc(-c3ccc4ncc(C#N)c(Nc5ccc(F)c(Cl)c5)c4c3)cc2)CC1", "growth": "43%"}
{"compound": "CNc1ccc(Nc2cccc(C)c2)c2c1C(=O)c1ccccc1C2=O", "growth": "81.5%"}
{"compound": "O=C(Nc1ccc(Cl)cc1F)c1ccccc1O", "growth": "28.2%"}
{"compound": "O=C1CCC(C(=O)NCCNCCNC(=O)C2CCC(=O)N2)N1", "note": "(configuration not stated)", "growth": "96.5%"}
{"compound": "CC/C=C\\C[C@@H](O)C/C=C1/C(=O)C=C[C@H]1C/C=C\\CCCC(=O)OC", "growth": "-69% (active)"}
{"compound": "Cc1ccc(C(=O)NN2C(=O)CSC2c2cccc([N+](=O)[O-])c2)cn1", "note": "(configuration not stated)", "growth": "90%"}
{"compound": "CNCCCNc1nc2ccccc2c2c(=O)c3cc(OC)ccc3sc12", "growth": "-38.1% (active)"}
{"compound": "COc1ccc(-c2[nH]c3ccc(OC)cc3c2/C=C(\\C#N)S(=O)(=O)c2ccccc2)cc1", "growth": "36.4%"}
{"compound": "N[C@@H](Cc1ccccc1)[C@@H](O)C(=O)NCc1ccc(F)cc1", "growth": "105%"}
{"compound": "COc1cc(CCC[P+](c2ccccc2)(c2ccccc2)c2ccccc2)c(OC)c(OC)c1OC", "growth": "79.2%"}
{"compound": "O=C(Nc1ccc(OS(=O)(=O)c2ccc(F)cc2)cc1)c1ccc(Cl)cc1", "growth": "98.7%"}
{"compound": "CC(=O)OC[C@H]1OC(Sc2sc(C(=O)c3ccc(Br)cc3)c(N)c2-c2nc3ccccc3s2)[C@H](OC(C)=O)[C@@H](OC(C)=O)[C@H]1OC(C)=O", "note": "(some centres not stated)", "growth": "96.8%"}
{"compound": "CCOc1c(B(O)O)cccc1-c1nc2ccc3[nH]ncc3c2c2c1CCCC2", "growth": "37%"}
{"compound": "Cc1ccc(-c2nc3c(c(-c4ccccc4)nn3-c3ccccc3)c(-c3ccc(O)cc3)c2C#N)cc1", "growth": "12.2%"}
{"compound": "C/C(=C\\C(=O)c1ccc(Cl)cc1)c1ccc(Cl)cc1", "growth": "100%"}
{"compound": "CCC12CCC[N+]3([O-])CCC4(C(=Nc5ccccc54)C(O)(C(=O)OC)C1)C23", "note": "(configuration not stated)", "growth": "100%"}
{"compound": "CCN1C(=O)N(CC)C2Nn3c(s/c(=C4\\C(=O)N(CCC(C)C)c5ccccc54)c3=O)=NC21", "note": "(configuration not stated)", "growth": "91.7%"}
{"compound": "S=c1nc(-c2ccccc2)oc(=NC2CCCCC2)n1C1CCCCC1", "growth": "30.1%"}
{"compound": "NC[C@@H]1O[C@H](O[C@@H]2[C@@H](CO)OC(O[C@@H]3[C@@H](O)[C@H](N)C[C@H](N)[C@H]3OC3O[C@H](CN)[C@@H](O)[C@H](O)[C@H]3N)[C@@H]2O)[C@H](N)[C@@H](O)[C@@H]1O", "note": "(some centres not stated)", "growth": "101%"}
{"compound": "Cc1cc(=O)oc2cc(OC(=O)N3CCN(C)CC3)ccc12", "growth": "95.1%"}
{"compound": "C=CCc1cc(C)ccc1NC(C(=O)NCC(=O)OC)c1ccccc1", "note": "(configuration not stated)", "growth": "103%"}
{"compound": "COc1ccc(OC)c(/C=C/C(=O)N/N=C/c2ccccc2)c1", "growth": "42.1%"}
{"compound": "COc1ccc(/C=N/Nc2cc(=O)[nH]c3ccc(Cl)cc23)cc1", "growth": "37.2%"}
{"compound": "CCOC(=O)c1[nH]c(C)c(C(=O)OCc2ccccc2C#N)c1C", "growth": "63.1%"}
{"compound": "COc1cc(Nc2nc(NCCN)nc3cc[nH]c(=O)c23)cc(OC)c1", "growth": "51.8%"}
{"compound": "COc1cc(/C=C/c2c(C(C)=O)c(C)nc3ccccc23)cc(OC)c1OC", "growth": "38.9%"}
{"compound": "Cc1nc2ccccc2c(/C=C/c2ccc(Cl)cc2)c1C(=O)/C=C/c1ccc(C(F)(F)F)cc1", "growth": "-89% (active)"}
{"compound": "O=C(N/N=C/[C@H](O)[C@H](O)[C@H](O)CO)c1ccc(NC(=O)c2cccnc2)cc1", "growth": "99.1%"}
{"compound": "COc1cccc(-c2nc(-c3ccc(NC(=O)c4ccccc4)cc3)[nH]c2-c2ccnc(Br)c2)c1", "growth": "-55.8% (active)"}
{"compound": "CCCCn1c(=O)c(-c2cc(-c3ccc(Cl)cc3)nc(-c3ccc(Cl)cc3)c2)cc2cc(Cl)ccc21", "growth": "99.9%"}
{"compound": "O=S(=O)(NCCCNc1cc(-c2c(-c3cccc(O)c3)nc3sccn23)ccn1)c1cccc2ccccc12", "growth": "33%"}
{"compound": "COc1cccc2c(=O)c3c(sc12)c(N1CCNCC1)nc1ccccc13", "growth": "-29.3% (active)"}
{"compound": "COc1cc(-c2nc3sccn3c2-c2ccnc(NCCCNS(=O)(=O)c3ccc(F)cc3)n2)ccc1F", "growth": "48.3%"}
{"compound": "CCCCC[C@H](O)C/C=C1/C(=O)C=C[C@@H]1C/C=C\\CCCC(=O)O", "growth": "6.2% (active)"}
{"compound": "CCCCCCN1C(=O)/C(=c2\\sc3n(c2=O)C2C(NN=3)N(CC)C(=O)N2CC)c2ccccc21", "note": "(configuration not stated)", "growth": "-23% (active)"}
{"compound": "COc1cccc2c(=O)c3c(sc12)c(NCCCN)nc1ccccc13", "growth": "-81.7% (active)"}
{"compound": "COc1ccc2c(c1)c(-c1nn3cc(-c4cccs4)nc3s1)cn2C", "growth": "54.1%"}
{"compound": "CCOC(=O)Nc1ccc(-c2nc(-c3cccc(OC)c3)c(-c3ccnc(Br)c3)[nH]2)cc1", "growth": "4.57% (active)"}
